The values that follow come from PubChem BioAssay (NCI).

Holding throughout (assay): NCI-60 one-dose screen, 48 h (100 = growth as untreated, 0 = no growth, -100 = all killed)
Details in all cases: 10 µM unless noted

The test system of experiment [1] is SR leukemia.
Experiment [2] deals with RPMI-8226 leukemia.
Experiment [3] deals with OVCAR-8 ovarian.
Experiment [4] deals with OVCAR-5 ovarian.
In experiment [5] the test system is OVCAR-4 ovarian.
The subject of experiment [6] is IGROV1 ovarian.
The subject of experiment [7] is OVCAR-3 ovarian.
In experiment [8] the test system is NCI/ADR-RES ovarian.
Experiment [9] relates to T-47D breast.
For experiment [10], the system named is BT-549 breast.
For experiment [11], the system named is MDA-MB-435 melanoma.
Experiment [12] deals with SW-620 colon.
The subject of experiment [13] is MCF7 breast.
In experiment [14] the test system is HCT-116 colon.
Experiment [15] has as its system HCC-2998 colon.
Experiment [16] has as its system KM12 colon.
In experiment [17] the test system is SK-OV-3 ovarian.
The subject of experiment [18] is HS 578T breast.

“And” between values parts separate entries of the source, which are not always exact repeats. Identical values can stand only once. About 83,000 compounds went through this panel and 20% of them were active in at least one assay; those are over-represented in the sample as a whole.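 Each cell line was grown in a 96-well plate and treated with one concentration of compound for 48 hours. Values below 10 were considered active.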 The source made the active and inactive calls.

Regarding `Nc1ccc2c(O)cc(S(=O)(=O)O)cc2c1`, the growth in experiment [1] was 86.3% (inactive); in experiment [2] it was 85% (inactive); in experiment [3], 105% (inactive) and 97.8% (inactive); in experiment [4], 103% (inactive); in experiment [5], 93.5% (inactive); in experiment [6] it was 130% (inactive) and 86.1% (inactive). The growth was 126% (inactive) and 105% (inactive) in experiment [7]; 105% (inactive) in [8]; 85.5% (inactive) and 101% (inactive) in experiment [9]; 94.9% (inactive) and 119% (inactive) in [10]; 104% (inactive) and 113% (inactive) in [11]; 94.3% (inactive) and 95.3% (inactive) in experiment [12]. Also, the growth is 95% (inactive) and 96.6% (inactive) in experiment [13]; 93.8% (inactive) and 94% (inactive) in [14].

Regarding `CCc1cc(C)cc(O)c1`, the growth in experiment [1] was 102% (inactive); in experiment [2], 106% (inactive); in experiment [3] it was 105% (inactive); in experiment [4], 106% (inactive); in experiment [5] it was 112% (inactive); in [6] it was 92% (inactive). The growth in [7] is 126% (inactive); in experiment [8] it was 111% (inactive); in experiment [9], 102% (inactive); in [11] it was 113% (inactive); in experiment [12], 107% (inactive); in experiment [13] it was 98.3% (inactive). Further, the growth is 98.2% (inactive) in [14], 104% (inactive) in [15] and 114% (inactive) in experiment [16].

Consider `CCN(CCNS(C)(=O)=O)c1ccc(N)c(C)c1`, for which the growth in experiment [1] is 94.9% (inactive); in experiment [2] it was 59.9% (inactive) and 110% (inactive); in [3], 78.1% (inactive) and 97.5% (inactive); in experiment [4], 115% (inactive) and 109% (inactive); in experiment [5], 69.6% (inactive) and 102% (inactive); in [6], 70.3% (inactive) and 68.9% (inactive). Moreover, the growth in experiment [7] was 25.5% (inactive) and 77.8% (inactive); in experiment [8], 90.2% (inactive) and 96.9% (inactive); in experiment [9], 1.47% (active) and 56.8% (inactive); in [10] it was 73.8% (inactive) and 102% (inactive); in experiment [11] it was 28.9% (inactive) and 76.5% (inactive); in [12], 21.6% (inactive) and -27.2% (active). Besides, the growth in experiment [13] was 20.6% (inactive) and 72.8% (inactive); in experiment [14], -52.9% (active) and 43.1% (inactive); in [16] it was 103% (inactive).

`CN1CNC(=O)NC1`: the growth in experiment [1] is 106% (inactive) and 79.6% (inactive); in experiment [2] it was 113% (inactive) and 104% (inactive); in [3], 106% (inactive) and 98.6% (inactive); in experiment [4], 112% (inactive) and 111% (inactive); in experiment [5] it was 119% (inactive) and 112% (inactive); in experiment [17], 112% (inactive) and 105% (inactive). Also, the growth was 137% (inactive) and 97.8% (inactive) in [6]; 112% (inactive) and 107% (inactive) in experiment [7]; 109% (inactive) and 96.5% (inactive) in [18]; 109% (inactive) and 103% (inactive) in experiment [8]; 112% (inactive) and 100% (inactive) in [9]; 97.8% (inactive) and 112% (inactive) in experiment [10]. Moreover, the growth was 106% (inactive) and 115% (inactive) in experiment [11]; 105% (inactive) and 104% (inactive) in [12]; 109% (inactive) and 96.4% (inactive) in [13]; 105% (inactive) in [14]; 113% (inactive) and 102% (inactive) in [15]; 117% (inactive) and 105% (inactive) in experiment [16].

As to `COc1ccc(C(=O)CC(c2ccccc2)C(C#N)c2ccccc2)cc1` (stereo not drawn), the growth in [1] is 73.8% (inactive); in [2] it was 72.6% (inactive); in [3] it was 86% (inactive); in [4], 110% (inactive); in experiment [5] it was 88.8% (inactive); in experiment [6], 102% (inactive). Also, the growth is 82.4% (inactive) in experiment [7]; 86.4% (inactive) in experiment [18]; 84.2% (inactive) in experiment [8]; 78.9% (inactive) in experiment [11]; 91.1% (inactive) in [12]; 93.4% (inactive) in experiment [13]. The growth in experiment [14] is 91.2% (inactive); in [15] it was 99.1% (inactive).

In the case of `CCCCOC(=O)/C=C\C(=O)NC(N)=O`, the growth was -22.3% (active) in experiment [1]; 39.5% (inactive) in [2]; 71.1% (inactive) in experiment [3]; 93.1% (inactive) in [4]; 93.4% (inactive) in experiment [5]; 111% (inactive) in experiment [17]. For the same compound, the growth in [6] is 74.1% (inactive); in experiment [7], 87.7% (inactive); in experiment [8], 90.8% (inactive); in experiment [9], 60.4% (inactive); in [10] it was 63.5% (inactive); in [11], 99.4% (inactive). The growth in experiment [12] was 57.1% (inactive); in experiment [13], 81.1% (inactive); in experiment [14], 80.1% (inactive); in [15] it was 108% (inactive).

For `CCCCNc1ccc(Nc2ccccc2)cc1`, the growth in [1] is 62.3% (inactive); in [2], -25% (active); in [3], 74.2% (inactive); in experiment [4] it was 103% (inactive); in [5], 39% (inactive); in experiment [6], 58.7% (inactive). Further, the growth was 66% (inactive) in experiment [7]; 86.4% (inactive) in experiment [8]; 34% (inactive) in experiment [9]; 49.7% (inactive) in experiment [10]; 71.8% (inactive) in [11]; 84.3% (inactive) in experiment [12]. For the same compound, the growth in [13] is 67.3% (inactive); in experiment [14], 47.9% (inactive); in experiment [15], 92% (inactive); in experiment [16] it was 66% (inactive).
